Reference: ChEMBL document CHEMBL3988442, “University of Dundee, Small-Polar-MMV Screening Library” (2021)
The whole screen tested about 48,000 compounds, of which about 13,000 (27%) showed an effect of 50% or more. The list shows a part of the results.

The compounds below were run on Wolbachia pipientis (assay: Anti-Wolbachia Cell-Based Screen). Conditions: 5 µM.
Format: functional
Set-up: scale not given: in the data most compounds retested in dose-response had high values

In order of rising “Percent Effect” value:
1. CCN(C)C1COC2(CCN(C(=O)c3cccc(Cl)c3)CC2)C1.O=C(O)C(F)(F)F (configuration not stated)  -32.01%
2. CN(C)CCN1CCC2(CCCN(Cc3cccn3C)C2)C1=O.O=C(O)C(F)(F)F.O=C(O)C(F)(F)F (configuration not stated)  -29.62%
3. Cc1cc(C)cc(C(C)NCc2nnc(C)s2)c1 (configuration not stated)  -26.09%
4. CCN(C)C(=O)c1ccc(N(C)Cc2cc(-c3ccncc3)no2)nc1  -25.61%
5. COc1cc(C(C)NCc2ncccc2C)ccc1SC(F)F (configuration not stated)  -24.97%
6. Cc1cccc(CNc2nnc(C(C)C)o2)c1  -24.34%
7. O=C(O)c1ccnc(-c2ccnc(NCCc3nc4c(s3)CCC4)n2)c1  -20.67%
8. CCN(C)S(=O)(=O)N1CCCC(CO)(CC=C(C)C)C1 (configuration not stated)  -20.38%
9. O=C(Nc1ccc(F)cc1F)N(CCC(F)(F)F)C[C@H](O)CO  -18.87%
10. CCC(NCc1ncc[nH]1)c1nc(C(F)(F)F)cs1 (configuration not stated)  -16.74%
11. Cc1nn2cc(CCNC(=O)c3cc(C(C)C)nn3C)nc2s1  -16.47%
12. Cc1cccc(COC[C@@]23CCC[C@@H]2CN(S(=O)(=O)N(C)C)C3)n1.O=C(O)C(F)(F)F  -15.69%
13. CC(C)SCc1cccc(NC(=O)NC(C)c2nc[nH]n2)c1 (configuration not stated)  -14.93%
14. COCC1CCN(C(=O)c2cc(-c3ccco3)nc3c(Cl)cccc23)C1 (configuration not stated)  -13.75%
15. Cc1ccccc1S(=O)(=O)NC(=O)CSc1ccc2c(c1)OCCO2  -12.34%
16. NC(=O)NC(=O)CCn1ccc(-c2ccsc2)n1  -12.21%
17. Cc1ccc(CNC(=O)CN(C)CC2CCN(CCO)CC2)s1  -11.99%
18. O=C1NCCN(CC2CC2)C12CCN(Cc1ccc3c(c1)OCO3)CC2  -10.73%
19. CSc1ccc(CNC2(c3ccc(F)cc3)CCOCC2)cc1  -10.48%
20. COc1nc2c(cc1C(=O)NCCc1nc3c(s1)CCC3)CCC2  -9.23%
21. O=C(NC[C@H]1OC[C@@H](N(CC2CC2)CC2CC2)[C@@H]1O)Nc1ccccc1  -9.212%
22. CC(C)[C@H](Nc1cc(-c2ccncc2)nc2ccnn12)C(N)=O  -7.86%
23. COC(=O)c1cccn1C1CCN(C(=O)c2cc(C)ccc2O)CC1  -6.759%
24. CN1CCN(Cc2cn3c(n2)CNCC3)CC1.Cl.Cl.Cl  -6.492%
25. CN(C)CCN(C)C1CCCN(C(=O)c2ccc(Cn3ccnc3)o2)C1 (configuration not stated)  -5.736%
26. CC(C)N1CCc2ncn(C)c2C1C(=O)NCCN1CCCC1 (configuration not stated)  -5.495%
27. COc1nc2c(cc1C(=O)NCCc1nc(C)c(C(=O)O)s1)CCC2  -5.377%
28. CNC(=O)c1c(C)cccc1NCc1nnc(C2CC2)o1  -4.757%
29. C[C@@H]1CN(c2nc(N)nc3c2CCC3)C[C@]1(C)O  -4.313%
30. Cc1nc(CNc2ncc(Br)cn2)n[nH]1  -4.306%
31. COc1ccc(CNc2c(C)nn(C(C)C)c2C)cc1  -4.166%
32. COc1nccnc1N1CCN(Cc2ccc3c(c2)OCO3)C(=O)C1  -4.11%
33. C[C@@H]1CN(c2nc(N)nc3c2CCC3)CC[C@@]1(O)C1CCC1  -3.571%
34. CC(C)OC(=O)N1CCCC(c2nccn2Cc2ccncc2)C1 (configuration not stated)  -3.54%
35. CC(O)CN1CCC(CN(C)Cc2cccc(C#N)c2)CC1 (configuration not stated)  -3.336%
36. CN1CC(c2ccccc2)CC12CCN(C(=O)c1cccnc1)CC2 (configuration not stated)  -3.135%
37. O=C(c1cnn[nH]1)N(Cc1ccncc1)CC1CCCO1 (configuration not stated)  -2.849%
38. COCCN1CCC2(CCCN(C(=O)c3ccoc3C)C2)C1=O (configuration not stated)  -2.249%
39. CN(Cc1ccc2c(c1)OCCO2)C(=O)Cn1ccccc1=O  -2.106%
40. CC1(C)CN(Cc2csc(CS(C)(=O)=O)n2)Cc2ccccc21  -1.783%
41. O=C(Cc1cccc(F)c1)N1CCc2ncnc(N3CCCC3)c2CC1  -1.475%
42. CC(NC(=O)NCCCn1cncn1)c1ccccc1Cl (configuration not stated)  -1.417%
43. CNC(=O)c1ccc(CNC(=O)c2cc(C(C)C)n(C)n2)cc1  -0.9811%
44. CCN(CC)C(=O)Cn1cc(C(=O)NCCc2nc(C)c(C)s2)nn1  -0.7768%
45. Cc1ccccc1C1CCN(CCn2cc(-c3cccc(O)c3)nn2)C1 (configuration not stated)  -0.06043%
46. Cc1ncnc2c1CCN(C(=O)Cc1cccc(F)c1)CC2  0.1924%
47. O=C(CSc1ccccc1Cl)NS(=O)(=O)c1ccc2c(c1)OCCO2  0.8211%
48. CCOC(=O)C1CCN(C(=O)CN2CCCC2c2ccsc2)CC1 (configuration not stated)  0.9272%
49. COC(=O)c1cccn1C1CCN(C(=O)c2cn[nH]c2C)CC1  1.064%
50. CCN(C)CC(C)Cn1cnc(-c2ccccc2)c1-c1cncn1CC (configuration not stated)  1.36%
51. Cc1cc(C)n(-c2cncc(NCCNC(=O)C(C)C)n2)n1  1.534%
52. COCCN1CCN(C)C2(CCN(C(=O)c3ccnnc3)CC2)C1=O.O=C(O)C(F)(F)F  1.549%
53. COc1cccc([C@@H]2CN(C(=O)c3ccc(C)cc3O)C[C@H]2C(=O)O)c1  2.23%
54. COc1ccc(CNC(C)c2cn[nH]c2C)cc1 (configuration not stated)  2.524%
55. COC(=O)c1ccc(CNC(=O)CN2C[C@@H](NC(C)=O)[C@H](C(C)C)C2)o1  2.567%
56. Cc1nc2c(c(N3CCC4(CCCNC4=O)C3)n1)CCC2 (configuration not stated)  3.026%
57. COc1ncnc2c1CCN(C(=O)Cc1cccc(F)c1)CC2  3.249%
58. COc1cccc2c1OCC(C(=O)NCCc1nc3c(s1)CCC3)C2 (configuration not stated)  3.483%
59. Cc1nnc(NCc2ccc(F)cc2)o1  4.213%
60. Cc1ccc(C(=O)N2CCC(c3nccn3C(C)C)CC2)c(=O)[nH]1  4.246%
61. COc1ccc(NC(=O)N2CCN(c3ncccn3)CC2)cn1  4.438%
62. Cc1cccc(CNc2cncc(-n3cccn3)n2)c1  4.61%
63. CCCC(=O)N(CCCN1CCOCC1)c1nc2c(C)c(C)ccc2s1.Cl  4.916%
64. Cc1noc(NCc2ccc(F)cc2)n1  5.861%
65. COC(=O)CCC(=O)N1CCc2[nH]nc(-c3ccc4c(c3)OCO4)c2C1  6.027%
66. COc1ccc(-c2nc(CNC(C)Cn3cccn3)cs2)cc1 (configuration not stated)  6.683%
67. Cc1ccc(F)cc1C(=O)OCC1CCCN1C(N)=O (configuration not stated)  7.06%
68. CCC[C@@H]1CN(Cc2ccc(C(F)(F)F)nc2)C[C@H]1C(=O)O  8.814%
69. CCCN1CCN(C(=O)c2cccnc2)CC1  10.45%
70. CCc1nc(NCCCn2cccn2)c2c(n1)c(C)nn2C  10.76%
71. Cc1nn(C)c(Oc2cccc(F)c2)c1NC(=O)C1CCOCC1  12.99%
72. COc1c(C)cnc(CN(C)C(=O)c2ccccn2)c1C  13.08%
73. CC(=O)NC1CCN(c2nc(N)nc3c2CCCC3)C1 (configuration not stated)  13.41%
74. O=C(Nc1ccccc1OC1CCOC1)c1[nH]nc2c1CCCC2 (configuration not stated)  13.6%
75. O=C(O)C(F)(F)F.O=C(c1cccnc1)N1CCC2(CC1)CCN(c1ccsc1)C2=O  13.97%
76. COC(=O)c1cccn1C1CCN(C(=O)c2cc(F)ccc2F)CC1  16.29%
77. Cc1c(C)n(-c2ccccn2)c2nc3c(c(N)c12)CCCC3  16.56%
78. CC(C)N(C(=O)c1ccccc1-c1nc2c([nH]1)CCNC2)C(C)C  16.68%
79. COCCNc1nc2c(c(NCCc3cccs3)n1)CCNCC2  23.06%
80. Cc1c(C)n(Cc2ccncc2)c2nc3c(c(N)c12)CCCCC3  23.97%
81. Cc1nnc(CNC(C)c2cc(C)c(F)c(C)c2)s1 (configuration not stated)  61.57%
82. COCCN1CCC2(CCN(C(=O)c3ccc(F)cc3)CC2)C1=O  82.71%
83. COC(=O)CN1Cc2cc3c(cc2NCCC1=O)OCO3  87.85%
84. CN1CCCCc2c1nc1c(c2N)CCCC1  88.26%
85. O=C1CCNc2cc3c(cc2CN1CC1CC1)OCO3  89.98%
86. CC(C)(C)CN1Cc2cc3c(cc2NCCC1=O)OCO3  93.04%
87. CN1CCc2c1nc1c(c2N)CCC1  94.13%
88. Cc1cccc(CNc2n[nH]c(C)n2)c1  94.75%
89. COC(=O)c1cccn1C1CCN(C(=O)c2cc(F)ccc2C)CC1  95.76%
90. COc1ccc(CNc2n[nH]c(C)n2)cc1  96.08%
91. CN(C)CCN1CCC2(CCN(C(=O)c3cccc(F)c3)CC2)C1=O.O=C(O)C(F)(F)F  96.95%
92. CN1CCCc2c1nc1c(c2N)CCC1  99.68%
93. CN(C)CCN1CCC2(CCN(C(=O)c3ccncc3)CC2)C1=O.O=C(O)C(F)(F)F.O=C(O)C(F)(F)F  99.78%
94. Cc1ccc(CNc2n[nH]c(C)n2)cc1  101.1%
95. COC(=O)c1cccn1C1CCN(C(=O)c2ccc(C)[nH]c2=O)CC1  102.8%
96. COC(=O)c1cccn1C1CCN(C(=O)c2ccc(C)cc2O)CC1  105.5%
97. COC(=O)c1cccn1C1CCN(C(=O)c2c(C)noc2C)CC1  105.8%
98. O=C(Cc1cccc(F)c1)N1CCc2ncnc(NC3CC3)c2CC1.O=C(O)C(F)(F)F  106%
99. O=C(Cc1cccc(F)c1)N1CCc2ncnc(NC3CCC3)c2CC1  110%
100. CSc1ccc(CNc2n[nH]c(C)n2)cc1  110%
101. Cc1cc(C(=O)NCCc2nc3c(s2)CCCC3)n(C)n1  113.4%
102. CN(C)CCN1CCC2(CCN(C(=O)c3cccnc3)CC2)C1=O  114%
103. CC(C)c1cc(C(=O)NCCc2nc3c(s2)CCC3)n(C)n1  118.8%
104. CCN1Cc2cc3c(cc2NCCC1=O)OCO3  124.2%
105. CC(C)(C)C(=O)NCCc1cc2nc(-c3ccncc3)ccn2n1  129.3%
106. CC(C)C(=O)NCCc1cc2nc(-c3ccncc3)ccn2n1  130.4%
107. Cc1nc(CCNC(=O)c2cc(C(C)C)nn2C)sc1C  143.4%
